High-throughput results (PubChem BioAssay)
In the library only some 4.6% were active in any assay of this set; here they are far more common.
TRHR PAM – allosterically enhances the human TRH receptor. P34981. 360,000 compounds, 0.66% hits. TRHR cells, fluo-8 calcium fluorescence, EC20 TRH enhancement. enhancement, % at 2 µM. AID 493056; in the data active = enhancement above about 30%
Target sequence (P34981 whole entry, looked up): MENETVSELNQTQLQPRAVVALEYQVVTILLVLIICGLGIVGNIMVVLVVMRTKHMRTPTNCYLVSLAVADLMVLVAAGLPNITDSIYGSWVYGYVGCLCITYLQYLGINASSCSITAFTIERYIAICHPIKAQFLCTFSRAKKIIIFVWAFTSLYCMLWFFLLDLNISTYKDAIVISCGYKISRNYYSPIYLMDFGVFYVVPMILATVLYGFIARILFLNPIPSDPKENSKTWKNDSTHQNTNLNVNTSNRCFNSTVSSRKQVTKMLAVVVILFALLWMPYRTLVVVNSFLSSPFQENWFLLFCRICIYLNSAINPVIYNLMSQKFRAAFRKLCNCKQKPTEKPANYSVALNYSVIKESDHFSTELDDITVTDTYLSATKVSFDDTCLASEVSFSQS
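Enhancer read-out: after compound pinning and an initial kinetic agonist-mode read, an EC20 of TRH (10 nM final) was injected and fluo-8 calcium signal (Ex 480/Em 530) followed at 1 s/cycle for 100 cycles in TRHR-expressing cells.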
TRHR ag – activates the human TRH receptor | P34981 | TRHR cells, calcium flux fluo-8, FDSS agonist mode | activation, % at 2 µM | 360,000 compounds, 0.18% hits | AID 493084
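TRHR-expressing cells, plated overnight in medium with 10% serum, were loaded with fluo-8 calcium dye at room temperature. After a 10 s baseline, library compound was pin-added and calcium release was recorded kinetically (ex 480/em 530) as agonist response.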
D1 potentiator – enhances dopamine response at the human D1 receptor; 360,000 compounds, 0.036% hits; AID 504651; potentiation, % at 10 µM; HEK293 TREx D1 cells, calcium flux, dopamine EC20 potentiation; in the data active = potentiation above about 30%
D1 antagonist – human D1 dopamine receptor antagonism. AID 504652. HEK293 TREx D1 cells, calcium flux, dopamine EC80; stronger effect = lower value. P21728. 360,000 compounds, 3.2% hits. activity change, negative = inhibition, % at 10 µM; in the data active = activity change below about -30%
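Kinetic fluorescence of a calcium dye serves as the read-out. D1-expressing Hek293 Trex cells, induced overnight at 30 C, are exposed to compound for 180 s before an EC80 dopamine addition, then read 180 s further.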
Epigenetic derep – epigenetic control regulation, reporter derepression | murine LDR cells, GFP reporter derepression, 30 h | Potency, µM (highest dose often 53.9 µM), hits mostly activators | 280,000 compounds, 0.2% hits; active = well fitted activation curve with a large enough effect; inconclusive = small, poorly fitted or top-dose-only effect; note: nearly all actives have a fitted effect of over 60% in size
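Murine LDR cells bearing a silenced CMV-driven GFP reporter were exposed to compound for 30 h at 37 C. After PBS washes, GFP-positive cells (20-120 um objects) counted by laser-scanning microplate cytometry.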
D1 ag – activates the human D1 dopamine receptor. P21728. activation, % at 2 µM. 360,000 compounds, 1% hits. HEK293 T-REx D1 cells, calcium flux, agonist mode
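Inducible HEK293 T-REx D1 cells, force-coupled to calcium signalling, were plated at 4000 cells/well with tetracycline and held overnight at 30 C. After no-wash calcium dye loading, compound-evoked calcium rise over 180 s flagged agonists.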
Large screens that a line does not name were inactive; ! = not active in a repeat. Cut-off read from the data, not from the text of the source, unless noted: active = activation above about 30%; inactive = the rest.

CN(Cc1ccc(C(F)(F)F)cc1)C(=O)c1ccc(Oc2ccccc2)cc1	none (no result: Epigenetic derep)
CC1CCCN(c2ncnc3c2nnn3C)C1 (centres undefined)	none (no result: D1 antagonist)
COC(=O)c1ccc(NC(=O)CSc2ccc(-c3sc(-c4ccccc4)nc3C)nn2)cc1	D1 antagonist -46.3
COCCNC(=O)C1CC2Cn3c(nc4cc5ccccc5cc43)C2N1C (centres undefined)	none
CCC1=C(OC(=O)N(CC)CC)N2C(=O)OC(=NCCOC)[C@]2(C)[C@H]2C1=CC[C@H]1C(=O)N(CC(=O)OC)C(=O)[C@H]12	none (no result: TRHR PAM, TRHR ag, D1 potentiator, D1 antagonist, D1 ag)
COc1ccc(OCCNC(=S)Nc2cccc3ccccc23)cc1	D1 antagonist -39
Cc1nn2c(C)c(C(=O)NCc3ccco3)cnc2c1-c1ccccc1	none
COc1cccc(CN(C)CC2CCCN(CCc3ccccc3C)C2)c1 (centres undefined)	D1 antagonist -63.4 (no result: Epigenetic derep)
Cc1cc(C)cc(N=Cc2[nH]c3ccc(Br)c(Cl)c3c2O)c1	TRHR ag 36, D1 ag 55
CC(=O)N1N=C(c2cccc(NS(=O)(=O)c3ccc(C)cc3)c2)CC1c1ccco1 (centres undefined)	none (no result: Epigenetic derep)
O=C(CCn1nnnc1CN1CCOCC1)N1CCC(c2cccc(Cl)c2)C1 (centres undefined)	D1 antagonist -80 (no result: Epigenetic derep)
CCCCNC(=O)CSC1=Nc2ccccc2C2=NC(CCC(=O)NCc3ccccc3OC)C(=O)N12 (centres undefined)	none
COc1ccccc1CNC(=O)CCc1c(C)nc2c(c(C)nn2-c2ccc(C)c(C)c2)c1C	D1 antagonist -72.8
COc1cc(C(=O)Oc2c(CN3CCOCC3)cc(Cl)c3cccnc23)cc(OC)c1OC	Epigenetic derep inconclusive
CSc1ccc(CN2CCN(C(C)C)C(CCO)C2)cc1 (centres undefined)	D1 antagonist -35
O=C(O)Cc1nnc(-c2cc3ccccc3[nH]2)s1	D1 antagonist -36.6 (no result: Epigenetic derep)
CCOc1ccc(NS(=O)(=O)c2ccc(C(=O)N3CCCCCC3)cc2)cc1	D1 ag 59 (no result: Epigenetic derep)
CCOc1ccccc1CNC(=O)c1cc2n(n1)CCCN(Cc1ccc(C)cc1)C2=O	none
COc1ccc(-c2cn3c(n2)sc2cc(C(=O)Nc4ccc(C)c(C)c4)ccc23)cc1	none
c1ccc(-c2ccccc2OCCCCN2CCCCCC2)cc1	D1 antagonist -35
Cc1ccc(NS(=O)(=O)c2ccc(-n3cccn3)cc2)cc1C	none (no result: Epigenetic derep)
OCCCNc1nc(-c2ccc(Cl)cc2)nnc1-c1ccc(Br)cc1	D1 antagonist -40.1
Cc1ccc(N=Cc2sc(O)c3ccccc23)c(C)c1	Epigenetic derep inconclusive, D1 ag 47
CC(Oc1ccc(-c2ccccc2)cc1)C(=O)N/N=C/c1cccnc1 (centres undefined)	D1 antagonist -36 (no result: Epigenetic derep)
CSc1ccc(C(=O)C2CCCN(Cc3cccn3-c3cccnc3)C2)cc1 (centres undefined)	none
O=C(CSc1nnc(Cn2c(=O)sc3ccccc32)n1-c1ccccc1)NCc1ccco1	TRHR PAM 40
Cc1ccc(-c2onc3ccc(C=O)cc23)cc1	none
O=C(NCCCc1ccccc1)c1nn(-c2ccccc2F)nc1CO	none
COc1ccc(-c2[nH]c(-c3ccc4c(c3)OCO4)nc2-c2ccccc2)cc1	D1 antagonist -75.7
Cc1n[nH]c(=S)n1/N=C/c1ccccc1OCc1ccc(Cl)cc1	D1 antagonist -87
CC(NC(=O)c1ccc(Cl)cc1Cl)C(c1ccccc1)N1CCOCC1 (centres undefined)	none
O=C(NCc1ccccc1Cl)c1ccc2c(c1)N(Cc1ccccc1)C(=O)CS2	none
O=C(CC1N=C2c3ccccc3N=C(SCc3cccc(F)c3)N2C1=O)NCc1ccc2c(c1)OCO2 (centres undefined)	none
NS(=O)(=O)c1ccc(CCNC(=O)c2cc(=O)[nH]c3ccccc23)cc1	none (no result: Epigenetic derep)
CC(C)(C)c1ccc(S(=O)(=O)N2CCC(Oc3ccc(-n4cnnn4)cc3)CC2)cc1	none
COc1ccc(C2=NS(=O)(=O)N(C)C(C(=O)Nc3cc(OC)c(OC)c(OC)c3)=C2)cc1	none (no result: Epigenetic derep)
CC1=Nc2cc(C(=O)NCCc3ccc(Cl)cc3)ccc2Sc2ccc(C)cc21	none
CC(=O)c1ccc(S(=O)(=O)N2CCN(C(=O)CSc3ccc(C)c(C)c3)CC2)cc1	D1 antagonist -34 (no result: Epigenetic derep)
O=C1C=C(c2ccccc2)C(=O)N1Nc1ccccc1	TRHR PAM 32.7
COc1cc(C(=O)Nc2ccccc2-c2nc(-c3ccc(C)cc3)no2)cc(OC)c1OC	none
CCOC(=O)c1c(S(=O)(=O)NCC(=O)N(C)Cc2ccccc2)c(C)n(C)c1C	none
COc1ccc(C2C=C(c3ccccc3)Nc3nc(NC(=O)/C=C/c4ccccc4OC)nn32)cc1 (centres undefined)	none
O=c1c2ccccc2nc(/C=C/c2ccccc2)n1CCCO	none (no result: Epigenetic derep)
O=C(Cc1ccc(Cl)cc1)Nc1ncc([N+](=O)[O-])s1	D1 antagonist -43, D1 ag 31
Cc1cc(Nc2ccccc2)nc(-c2ccccc2O)n1	D1 antagonist -45
Cc1cc(C)cc(OCC(=O)N/N=C/c2ccc([N+](=O)[O-])o2)c1	D1 antagonist -38
Nc1c(C(O)(C(F)(F)F)C(F)(F)F)cc(C(O)(C(F)(F)F)C(F)(F)F)c2ccccc12	D1 ag 40
Cc1ccc2c(c1)Sc1ccccc1CC2=O	D1 antagonist -48
Fc1ccc(Nc2c3c(nc4ccccc24)CCC3)cc1	D1 antagonist -40.9
CC(NC(=O)c1cc2cc(Br)ccc2oc1=N)c1ccccc1 (centres undefined)	D1 antagonist -52.8 (no result: Epigenetic derep)
COC(=O)C1(c2ccccc2)NC(c2ccc(O)cc2)C2C(=O)N(c3ccc4c(c3)OCO4)C(=O)C21 (centres undefined)	D1 antagonist -56
O=C(CN1CCOCC1)Nc1ccc(Cl)c(Cl)c1	none (no result: Epigenetic derep)
COc1ccc(N2CCN(C(CNC(=O)C(=O)NCCCN(C)C)c3cccnc3)CC2)cc1 (centres undefined)	D1 antagonist -35
CCC1(c2ccccc2)NC(=O)N(CC(=O)N(CC(=O)Nc2ccccc2C(F)(F)F)Cc2ccco2)C1=O (centres undefined)	D1 ag 43.7 (no result: Epigenetic derep)
CCN1C(=O)/C(=C/C=C2/CCCN2C)OC1=S	D1 ag 30.2
COc1cccc(-c2nc3c(C#N)c[nH]n3c2NC2CCCC2)c1OC	D1 antagonist -51.5
COc1ccc(CCNC(=O)c2cccc(-n3cnc4cccnc43)c2C)cc1OC	none
CCc1c(C)sc2c1CCN(Cc1cccc(OC)c1)C2c1ccccc1 (centres undefined)	none
Cc1ccc(S(=O)(=O)NCC(=O)NCC(=O)OCc2c(F)cccc2Cl)cc1	D1 antagonist -62.5
Cc1ccc2cccc(NC(=O)c3ccc(C#N)cc3F)c2n1	none
CCC(CC)C(=O)Nc1nnc(S(=O)(=O)N(C)c2cc(C)cc(C)c2)s1	none
